# Compound activity as filed in PubChem BioAssay.
# This is one part of a sample in which hits are shown more often than they occur.
# KDM5B inh – blocks human KDM5B histone demethylase activity; Q9UGL1; KDM5B demethylase, FDH-coupled NADH fluorescence (FDH is formaldehyde dehydrogenase); Potency, µM (series often up to 57.7 µM), most hits filed as inhibitors; actives 2.6% (n = 220,000); active = well fitted inhibition curve with a large enough effect; also: 0% is about no effect; nearly all actives have a fitted effect of over 70% in size
#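 Compound dilutions met 200 nM (final) KDM5BΔAP for 10 min at room temperature before substrate addition. The substrate mix held 12.5 µM H3K4me3 with cofactors 25 µM α-ketoglutarate and 50 µM Fe²⁺. NADH signal gain over 30 min defined activity.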
# Active calls of the source: *; i = inactive. Potency is read from the fitted curve at half-maximal effect.
SMILES,KDM5B inh
CCn1cc(-c2ccc(Cl)cc2)cc1C(=O)NCC(=O)OC,i
O=C(NCC1CCCO1)c1cnc2c(c1)N(Cc1ccccc1)CCC2 (centres undefined),40µM*
O=C(c1cccc(F)c1)N1CCC(N2C(=O)C(O)C23CCCCC3)CC1 (centres undefined),i
CC(NC(=O)c1cc2n(n1)CC(c1ccc(Cl)cc1)OC2)c1ccc(F)cc1 (centres undefined),i
CC1=C[C@@H](CN(C)Cc2cccnc2)[C@H](C(C)C)C[C@H]1Cc1nnc(-c2ccc([N+](=O)[O-])cc2)o1,13µM*
CC(C)Cc1cc(C(=O)N2CCN(c3ccccc3)CC2)no1,i
COc1cc(NC(=O)Nc2cc3c(cc2N2CCCC2)n(C)c(=O)n3C)cc(OC)c1,i
COc1ccc(-c2cc(C(=O)NC3CCN(C)CC3)c3ccccc3n2)cc1OC,i
O=C(NCC(F)F)C1CCCN(c2nc3ncccc3o2)C1 (centres undefined),28µM*
COc1cc(CNC(=O)CCc2ccncc2)ccc1OC1CCCC1,i
O=C(C1CC1)N1CC[C@H]2COC(=O)N2c2ccccc2C1,i
CC1=C(C#N)C(c2ccccc2C(F)(F)F)C(C#N)=C(C)N1,i
Cc1cnc(C(=O)N[C@@H]2CCC[C@@H]2C(=O)NCCc2ccc(Cl)cc2)cn1,i
COc1cc(-c2onc(C)c2C(=O)NCc2ccc(F)cc2F)cc(OC)c1OC,i
Cc1cccc(C(=O)NCC(=O)N2CCCC2c2ccccc2)c1 (centres undefined),i
O=[S+]1([O-])NCC2(CCN(Cc3ccc(F)cc3)CC2)Nc2ccccc21,i
O=C(NCc1ccc(F)cc1F)c1cc2n(n1)CC(c1ccc(Cl)cc1)OC2 (centres undefined),i
CCCc1nc(C#N)c(NCCc2ccc(OC)c(OC)c2)o1,i
COc1ccc(S(=O)(=O)Nc2nc3ccccc3nc2Nc2cc(C)ccc2C)cc1,i
COC[C@@H]1CN(C(=O)c2cncc(C)c2)C[C@H]1C(N)=O,i
Cc1cn2nc(C(=O)NC(C)CCc3ccccc3)cc2c(N2CCCC2)n1 (centres undefined),i
COC(=O)C1Cc2c([nH]c3ccccc23)C2(CCN(Cc3ccccc3)CC2)N1 (centres undefined),i
CC(C)(C)OC(=O)N1CCC(CNC(=O)c2ccc(F)cc2F)CC1,i
CN1CC(=O)N(c2ccccc2)Cc2c1ncnc2N1CCc2ccccc2C1,25µM*
Cc1nc(-c2ccc(S(=O)(=O)Nc3ccc(C)c(C)c3)cc2)co1,i
SMILES,KDM5B inh
Cc1ccccc1-c1cc(O)c2c(c1)CN(Cc1nccn1C)CCO2,i
Cc1ccc(CNC(=O)c2cnn(C)c2-n2cccc2)s1,i
CC(C)c1noc(-c2cccn3c(CNC(=O)c4ccco4)nnc23)n1,22µM*
CN(Cc1ccccc1)C(=O)[C@@H]1CN(S(C)(=O)=O)C[C@H]1c1ccncc1,i
COc1ccc(-c2nc(-c3nnn4c3COC(c3ccc(OC)cc3)C4)no2)cc1 (centres undefined),i
CCN(Cc1ccncc1)C(=O)c1c(OCC2CC2)cc(=O)n2c1CCCCC2,i
CNC(=O)/C=C/c1ccc(C)cc1C,i
CCc1nc(-c2c3n(c(=O)n(CC(=O)Nc4ccc(Cl)cc4F)c2=O)CCCC3)no1,i
COCCN1CCCC2(CCN(c3nc4c(c(=O)[nH]c(=O)n4C)n3C)C2)C1=O (centres undefined),i
CC1=CCC(/C=N/NC(N)=S)CC1 (centres undefined),i
O=C(NCc1ccc2c(c1)OCO2)c1nn(-c2ccc(Cl)cc2)nc1CO,i
CCc1cccc(C)c1-n1nnnc1C(C)(CC)Nc1ccc2c(c1)OCCO2 (centres undefined),i
CC1(C)C(=O)N(Cc2ccccc2)[C@H]2CN(Cc3ccc(C(=O)O)cc3)C[C@H]2[S+]1(=O)[O-],i
CCn1cc(S(=O)(=O)Nc2ccc(F)cc2C)cn1,i
COc1ccc(-c2noc(CNC(=O)c3cnn(C(C)C)c3)n2)cc1OC,i
COc1cc2c(cc1OC)C(c1ccc(Cl)cc1)=NCC2,i
Cc1cc(F)ccc1NC(=O)c1ccc2c(c1)n(Cc1cccc(F)c1)c(=O)c1ccnn12,i
CN(Cc1ccccc1)C(=O)c1cc(-c2cccnc2)nc2ccccc12,i
CCc1nc2c(NS(=O)(=O)c3cccnc3)cccn2n1,i
CCOC(=O)C1(Cc2ccc(F)cc2)CCCN(C(=O)c2cc3nc(C)cc(C)n3n2)C1 (centres undefined),32µM*
O=C(CN1C(=O)NC(c2ccc(Cl)cc2)C2=C1COC2=O)Nc1ccc(Br)cc1F (centres undefined),i
O=C(OCC(=O)N1CCCC1)c1cn(-c2ccccc2)nc1-c1ccc(F)cc1,i
Cc1ccc(Cl)cc1Nc1ncncc1-c1nc(-c2ccccc2)no1,25µM*
Clc1ccc(CSc2nnc([C@@H]3CCCN3)o2)c(Cl)c1,i
